PG9 Ab binder = binders of HIV-1 gp120 antibody PG9, primary screen, biochemical, TR-FRET | 360,000 compounds, 0.43% hits | inhibition, % at 6.7 µM | TR-FRET gp120-PG9 antibody binding | HIV-1 gp120 / PG9 antibody interaction; in the data active = inhibition above about 8.5%
DNMT1 block = human DNMT1 methyltransferase inhibitors, primary screen, biochemical, molecular beacon, fluorescence, HinP1I cleavage, uHTS; DNA (cytosine-5)-methyltransferase 1 (Homo sapiens), P26358; inhibition (reported as % activation of signal), % at 10 µM; 360,000 compounds, 0.83% hits; AID 588458, 2011; in the data active = inhibition above about 50%
rCAG binder = binders of r(CAG) RNA repeats, primary screen, biochemical, fluorescence. inhibition, % at 3 µM. 370,000 compounds, 1.3% hits. r(CAG) RNA repeat, TO-PRO-1 dye displacement fluorescence. AID 651821, 2012;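 active = inhibition above the plate cutoff, the mean of all test compounds on that plate plus 3 SD, cut at about 35% in these data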;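 also: 0% = DMSO alone and 100% = 100 µM mitoxantrone as full dye displacement; higher means more dye released from RNA so lower well fluorescence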
MBD2 DNA inh = inhibitors of MBD2 binding to methylated DNA, primary screen, biochemical, TR-FRET, DNA-binding domain, human. MBD2 binding to methylated oligonucleotide. Methyl-CpG-binding domain protein 2 (Homo sapiens), Q9UBB5. 370,000 compounds, 0.31% hits. inhibition, % at 4.4 µM. AID 686964, 2013; in the data active = inhibition above about 13%
LEDGF integ inh = blockers of LEDGF/p75-dependent integrase strand transfer – biochemical, TR-FRET, high throughput, primary screen; inhibition, % at 3.7 µM; AID 743269, 2014; HIV-1 integrase (with human LEDGF/p75); TR-FRET IN-LEDGF/p75 DNA integration, Eu/Cy5; 370,000 compounds, 0.64% hits;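 active = inhibition above the screen-wide mean plus 3 SD, cut at about 13% in these data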;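 also: signal is the Cy5 over europium emission ratio at 671 and 618 nm; 0% = plate median of compound wells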
UHRF1 MBD2 ctr = UHRF1 methylated DNA binding inhibitors, primary screen, counter-screen for MBD2 inhibitor project, biochemical, TR-FRET, human UHRF1, single concentration; E3 ubiquitin-protein ligase UHRF1 (Homo sapiens), Q96T88; UHRF1 binding to methylated oligo; 370,000 compounds, 0.75% hits; inhibition, % at 4.4 µM; in the data active = inhibition above about 21%;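 also: UHRF1 SRA domain binding a hemimethylated CpG hairpin DNA probe; 0% = median of test compound wells and 100% = reference inhibitor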
* marks the source's active call; other numbers are inactive results; · = not tested or not shown. Most compounds without a hit are left out; they make up all but 3.5% or so of the library.

SMILES	PG9 Ab binder	DNMT1 block	rCAG binder	MBD2 DNA inh	LEDGF integ inh	UHRF1 MBD2 ctr
CC(C)C[C@@H](CN)NC(=O)c1nc[nH]c1C(=O)N[C@@H](Cc1c[nH]c2ccccc12)C(=O)CNC[C@H](C)NC(=O)c1nc[nH]c1C(=O)N[C@@H](C)C(=O)O	0	9	5	12	-1	24*
COc1ccc(/C(C)=N/Nc2ncc(Cl)cc2Cl)c(O)c1	0	0	2	6	1	24*
COc1ccc(-n2nc(C(=O)NCc3ccco3)c3c4ccccc4n(C)c3c2=O)cc1	-1	0	6	-2	-4	31*
COCC(=O)Nc1c(C(=O)Nc2ccc3c(c2)OCO3)oc2ccccc12	-2	2	0	2	0	51*
O=C(O)c1c2c(nc3ccccc13)/C(=C/c1ccc(O)cc1)CC2	-4	87*	5	11	10	37*
Cc1nc2c(C(=O)NCc3ccc(F)cc3)c[nH]n2c(=O)c1Cl	-2	0	46*	2	4	0
OC(CC#CCN1CCCC1)(c1ccccc1)c1ccccc1	-2	5	-1	-2	4	22*
CN1CCN(C(=O)c2ccc(-c3cnc4cccnn34)cc2)CC1	0	2	1	-6	2	0
COCCCn1cc(CN(C)C2CN(Cc3cn(CCCOC)nn3)S(=O)(=O)C2)nn1 (stereo not given)	-1	·	3	8	2	24*
O=C(COC(=O)/C=C/C(=O)N1CCN(c2ccccc2)CC1)NCc1ccc(F)cc1	0	-1	-4	-2	-4	64*
Cc1ccc(-c2cc(C(=O)N/N=C/c3ccc([N+](=O)[O-])o3)c3ccccc3n2)o1	-5	23	29	1	5	-2
O=C1NN(c2ccccc2)C(=O)/C1=C\c1ccc2c(c1)OCO2	0	-10	5	-1	2	-2
CN(C)C(=O)NCCCC#Cc1ccccc1	·	·	1	-6	0	0
CC(C)C[C@H](NC(=O)N1CCn2c1nc1ccccc12)C(=O)NCCc1ccccc1	0	-4	-6	2	1	52*
COc1cc([N+](=O)[O-])ccc1NC(=S)Nn1cnnc1	-3	0	3	-5	-3	-6
C[C@H](O)[C@@H]1CN2CCc3c([nH]c4c(-c5ccccc5)cccc34)[C@@H]2C[C@@H]1N(C)C(=S)Nc1ccc(C#N)cc1	·	·	11	-3	4	-1
COc1cc(C(=S)N2CCOCC2)ccc1OC(=O)c1cccc(C)c1	-1	-4	-3	5	-3	24*
O=C(O[C@@H]1OC2COC(=O)c3cc(O)c(O)c(O)c3-c3c(cc(O)c(O)c3O)C(=O)O[C@@H]([C@H]1O)[C@@H]2O)c1cc(O)c(O)c(O)c1	·	90*	·	·	·	·
C=CC[C@@H](CC(=O)N[C@H](CO)Cc1ccccc1)C(=O)N[C@H](COC(=O)[C@@H](CC=C)CC(=O)OC(C)(C)C)Cc1c[nH]c2ccccc12	0	-15	-6	1	0	26*
CC(C)C(NC(=O)[C@H](Cc1ccc(O)cc1)NC(=O)OC(C)(C)C)P(=O)(O)OC(Cc1ccccc1)C(=O)O (stereo not given in full)	·	·	·	3	-1	3
Cn1c(-c2ccc3c(c2)OCO3)cnc1NCc1ccccc1Cl	1	-6	2	-7	-2	48*
CCOC(=O)c1cc(C#N)c(SCC(N)=O)[nH]c1=O	-2	10	-6	-2	1	1
O=C(NNC(=O)c1cc(-c2ccccc2)nc2ccccc12)Nc1cccc(Cl)c1	-3	-8	32	-1	-4	81*
COc1ccc(-n2cccc2/C=C2/NC(=O)N(c3cccc(Cl)c3)C2=O)cc1	2	11	12	-5	2	-1
CN(C)c1ccc(C=c2c3cc(O)ccc3n3c2cc(-c2ccccc2)[n+]3C)cc1	-16	30	25	7	8	31*
SMILES	PG9 Ab binder	DNMT1 block	rCAG binder	MBD2 DNA inh	LEDGF integ inh	UHRF1 MBD2 ctr
COc1ccc(S[C@]2(C(=O)N3CCN(c4ncccn4)CC3)CC(=O)N(c3ccc(C#N)cc3)[C@@H]2c2ccc(OC)cc2)cc1	·	·	17	-7	-2	1
COc1ccc(Cl)cc1NC(=S)N(Cc1ccccc1C)CC1CCC(C(=O)O)CC1 (stereo not given)	-1	-2	45*	2	-1	0
Cc1ccc(C)c(N(CC(=O)NCCc2ccccc2)C(=O)CCC(=O)Nc2ccccn2)c1	0	-2	-3	-2	0	-2
CCCCCCCC/C=C\CCCCCCCC(=O)O	2	59*	26	-1	2	2
CN1C(=O)/C(=C\c2cccc(OCc3ccccc3)c2)SC1=S	-1	1	2	0	3	-1
COc1ccc(-c2nc3ccc(C)cn3c2CC2CCCCC2)cc1OC	0	-6	10	9	1	22*
CCCCn1nc(NC(=O)CC)c2cc3cc(OC)ccc3nc21	-10	-2	-1	11	-2	22*
COc1ccc(S(=O)(=O)N2CCCCCC2)cc1NC(C)C(=O)Nc1ccc(NC(C)=O)cc1 (stereo not given)	-2	-2	3	-4	2	33*
CCc1ccc(NC(=O)C2=CC(c3cccs3)=NS(=O)(=O)N2C)cc1	1	-2	8	-7	3	1
CC1=Nc2ccccc2/C1=C/c1c(C)[nH]c2ccccc12	·	-19	·	·	·	·
O=C(Cc1cccc2ccccc12)Nc1ccccc1C(=O)O	1	3	18	3	2	6
COc1cccc2c1NC(C(=O)O)C1CC=CC21 (stereo not given)	·	98*	·	·	·	·
CC1CCN(C(=S)c2ccc3c(c2)OCO3)CC1	0	3	-4	0	2	61*
CCCCN(C(=O)c1cccc(-c2ccc(OC(C)=O)cc2)c1)c1c(N)n(CCC)c(=O)[nH]c1=O	0	5	-2	-2	4	73*
CCOc1ccccc1NC(=O)C1=C(C)NC(=O)NC1c1cccc(OC)c1OC (stereo not given)	1	2	-6	10	3	23*
S=C(NCCCCN(Cc1ccc(Cl)cc1)c1ccc(Br)cn1)NCCCc1cnc[nH]1	0	-12	5	-7	0	0
Nc1nc(Cn2nnc(-c3ccccc3Cl)n2)nc(N2CCOCC2)n1	0	-2	-4	0	-1	29*
CSc1ccc(NC(=O)C2(C)CCN2C(=O)c2sccc2C)cc1 (stereo not given)	-1	1	0	4	-3	4
